Test results as given in PubChem BioAssay (NCI).
Where “and” joins values, the source holds several entries; their conditions need not be identical. Equal values may be shown once. The panel holds about 79,000 compounds, 15% with a hit somewhere; the sample as a whole holds those more often. Unmarked numbers belong to inactive results. Calls of active or inactive are those of the source. Rule as the data show it: active = growth inhibition above about 70%; inactive = the rest.

Assays:
[1] = NCI Yeast Anticancer Drug Screen. Data for the rad50 strain (AID 155);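 also: 0% = growth of vehicle-only cultures of the same strain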; details: S. cerevisiae rad50 strain growth inhibition, hits give high values
Procedure, shortened: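 Vehicle-treated cultures provide the reference for the growth inhibition reported for compound-exposed, repair-deficient yeast.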

[2] = NCI Yeast Anticancer Drug Screen. Data for the mec2-1 strain (AID 157); details: S. cerevisiae mec2-1 strain, hits give high values
Procedure, shortened: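 Cells of the genetically defined mec2-1 yeast strain are incubated with test compound. Inhibition of growth is calculated against vehicle-treated controls.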

[3] = NCI Yeast Anticancer Drug Screen. Data for the sgs1 mgt1 strain (AID 161);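 also: 0% = growth of cultures given vehicle only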; details: S. cerevisiae sgs1 mgt1 strain, hits give high values
Procedure, shortened: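 Inhibition of yeast growth, normalised to vehicle-treated controls, is reported for a strain bearing genetic alterations in DNA damage repair.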

[4] = NCI Yeast Anticancer Drug Screen. Data for the cln2 rad14 strain (AID 165);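 also: 0% = growth equal to vehicle treated cultures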; details: S. cerevisiae cln2 rad14 strain, hits give high values
Procedure, shortened: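 The screen exposed genetically defined yeast (cln2 rad14) to test compounds and scored growth inhibition relative to vehicle-treated controls.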

[5] = NCI Yeast Anticancer Drug Screen. Data for the bub3 strain (AID 167); details: S. cerevisiae bub3 mutant strain, hits give high values
Procedure, shortened: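 Mutant yeast screening strain plus compound; vehicle-treated cultures serve as the 0% inhibition reference.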

[6] = NCI Yeast Anticancer Drug Screen. Data for the mlh1 rad18 strain (AID 175); details: S. cerevisiae mlh1 rad18 strain growth inhibition, hits give high values
Procedure, shortened: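 Compound-treated yeast growth, normalised to vehicle controls. Strain bears defined DNA repair mutations.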

[7] = at 5.0 µM (retest, dose inferred, filed as 0.5)
[8] = at 50.0 µM (retest, dose inferred, filed as 5.0)

Row | SMILES | growth inhibition [1, 7] | growth inhibition [1, 8] | growth inhibition ([1]; at 50.0 µM) | growth inhibition [2, 7] | growth inhibition [2, 8] | growth inhibition ([2]; at 50.0 µM) | growth inhibition [3, 7] | growth inhibition [3, 8] | growth inhibition ([3]; at 50.0 µM) | growth inhibition [4, 7] | growth inhibition [4, 8] | growth inhibition ([4]; at 50.0 µM) | growth inhibition [5, 7] | growth inhibition [5, 8] | growth inhibition ([5]; at 50.0 µM) | growth inhibition [6, 7] | growth inhibition [6, 8] | growth inhibition ([6]; at 50.0 µM)
1 | C[N+](C)=C1C=CC(=C2C=CSC=C2)C=C1 | 22% | 45% | 11.1% | 27% | 36% | 10.3% | 20% | 46% | 59.8% | 29% | 45% | 25% | 17% | 72% (active) | 79.2% (active) | 26% | 52% | 89.8% (active)
2 | CC(=O)O.[Au].c1ccc([PH+](c2ccccc2)c2ccccc2)cc1 | 99% (active) | 98% (active) | 98.2% (active) | 98% (active) | 98% (active) | 98.2% (active) | 99% (active) | 55% | 98% (active) | 99% (active) | 96% (active) | 98% (active) | 100% (active) | 98% (active) | 98.2% (active) | 99% (active) | 97% (active) | 97.6% (active)
3 | CCOC(=O)N(C(=O)c1ccc([As]=O)cc1)C(=O)c1ccc([As]=O)cc1 (configuration not stated) | 8% | 98% (active) | 99.2% (active) | 5% | 99% (active) | 99.3% (active) | 10% | 100% (active) | 99.5% (active) | -4% | 99% (active) | 99% (active) | 11% | 99% (active) | 89.3% (active) | 6% | 99% (active) | 98.7% (active)
4 | CSc1ccc(NC(=O)C2c3[nH]c4ccccc4c3C3CCC(C(C)(C)C)CC3C2C(=O)O)cc1 (configuration not stated) | 0% | -4% | 16.8% | -16% | 10% | 1.95% | -4% | 1% | 30.8% | -19% | 8% | 56.4% | -8% | 5% | 77.1% (active) | 11% | 26% | 46%
5 | Oc1c(Cl)c(Cl)c(Cl)c(Cl)c1Cl.[Cu+2] | 23% | 98% (active) | 88.5% (active) | 18% | 99% (active) | 89.8% (active) | 31% | 98% (active) | 81% (active) | 8% | 99% (active) | 92.8% (active) | 11% | 97% (active) | 89.5% (active) | 15% | 96% (active) | 88.6% (active)
6 | O=[N+]([O-])[O][Tl]([c]1ccccc1)[c]1ccccc1 | -4% | 41% | 15.3% | -4% | 54% | 21.4% | -4% | 56% | 49.5% | -4% | 57% | 20.4% | -3% | 75% (active) | 51.8% | -3% | 41% | 8.3%
7 | O=C(CCl)c1ccc(O)cc1 | 16% | 96% (active) | 91.5% (active) | 21% | 98% (active) | 98.2% (active) | 31% | 97% (active) | 97.3% (active) | 7% | 97% (active) | 89.2% (active) | 20% | 98% (active) | 96% (active) | 22% | 98% (active) | 97.8% (active)
8 | C(CCC[Te][Te]CCCCCCOC1CCCCO1)CCOC1CCCCO1 (configuration not stated) | 6% | 39% | 84.5% (active) | 3% | 17% | 48.5% | 7% | 19% | 67.7% | 3% | 29% | 62.4% | 0% | 30% | 68.7% | 2% | 30% | 90% (active)
9 | O=C1c2ccccc2-c2c3c(cc4ccnc1c24)OCO3 | 96% (active) | 97% (active) | 86.2% (active) and 86.5% (active) | 57% | 96% (active) | 84.8% (active) and 88.2% (active) | 50% | 96% (active) | 86.6% (active) and 86.2% (active) | 37% | 95% (active) | 81.7% (active) and 87% (active) | 61% | 95% (active) | 87.5% (active) and 87.3% (active) | 73% (active) | 95% (active) | 85.8% (active) and 88% (active)
